Inconclusive results are not listed. A number with no mark means an inactive call. Calls come from the whole dose curve; as a rule, active = well fitted cell-killing curve with a large enough effect in the repeat runs; inconclusive = weak or mixed curves, or effect the other way; inactive = no such curve, though single readings can be large or run the other way.
Assay: qHTS assay to identify small molecule agonists of the vitamin D receptor (VDR) signaling pathway - cell viability counter screen (AID 743224); note: nearly all actives have a fitted effect of over 50% in size
Details: VDR-bla HEK293T viability, CellTiter-Glo luminescence, 16 h; series mostly up to 62.6 µM; activity change, negative = cytotoxicity: at the top concentration
Summary of the method: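 VDR-bla cells were preincubated 4 h at 37C/5% CO2, then exposed to compounds for 16 h. After the 2 h room-temperature bla FRET read, CellTiter-Glo was added to the same wells and luminescence read after 30 min.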
% is set by controls: 0 for no effect and ±100 for the full control effect.

| Compound | activity change, negative = cytotoxicity |
| --- | --- |
| CC(CN)CCCN (stereo not given) | -9.01% |
| CCN(CCO)CCCC(C)Nc1ccnc2cc(Cl)ccc12 (stereo not given) | 1.38% [at 5.95 µM] |
| CC(C)(C)c1cc(CO)cc(C(C)(C)C)c1O | -4.57% [at 81.1 µM] |
| CC(=O)O[C@H]1C[C@@H]2CC[C@@H]3[C@H](CC[C@@]4(C)[C@H]3C[C@H]([N+]3(C)CCCCC3)[C@@H]4OC(C)=O)[C@@]2(C)C[C@@H]1N1CCCCC1 | 13.8% |
| CC(=O)NCCCS(=O)(=O)O | 17.4% [at 29.1 µM] |
| CCCCC(CC)(CO)CO | 0.944% |
| N#CCCNCCC#N | 1.17% [at 81.1 µM] |
| CCCCOC(=O)c1ccccc1C(=O)OCC(CC)CCCC (stereo not given) | -0.553% |
| CCOc1ccc2[nH]cc(C(=O)NCc3ccccc3)c(=O)c2n1 | -5.71% |
| CC(=O)Nc1ccc(/C=N/NC(N)=S)cc1 | -2.43% |
| CCCCCCCCC(CO)CCCCCC (stereo not given) | 5.75% |
| CCCC[C@H]1CN(CC2CCOCC2)C(=O)OC12CCN(C1(C)CCN(C(=O)c3c(C)ncnc3C)CC1)CC2 | -5.8% |
| CCCCOC(O)CC (stereo not given) | -1.98% |
| O=C1CCCCCO1 | 0.832% [at 81.1 µM] |
| CC(=O)OCCc1ccccc1 | 8.66% |
| CCCCc1cc2ccccc2c(OCCN(C)C)n1 | -13.1% |
| O=c1[nH]cnc2ccccc12 | -5.8% [at 81.1 µM] |
| CN1CCC[C@@H]1c1cccnc1 | 30% |

| Compound | activity change, negative = cytotoxicity |
| --- | --- |
| COCCOCCOCCOCCOC | 0.71% |
| CC(C)c1ccccc1C(C)C | 1.27% |
| N#CCc1cccc(C(F)(F)F)c1 | -12.2% |
| Nc1nc(N)c(-c2ccccc2)s1 | 0.634% |
| CNS(=O)(=O)Cc1ccc2[nH]cc(CCN(C)C)c2c1 | 3.48% |
| O=C(O)C1CCC(C(=O)O)CC1 (stereo not given) | -1.89% |
| COC(Cc1ccccc1)OC | 12.9% |
| O=C(O)/C=C/c1cnc[nH]1 | -2.37% |
| CCN1CCC[C@H]1CNC(=O)c1c(OC)ccc(Br)c1OC | 24.9% |
| N[C@H]1C(O)O[C@H](CO)[C@H](O)[C@@H]1O (stereo not given in full) | 5.53% |
| CC(C)(C)c1cc(CCC(=O)OCC(COC(=O)CCc2cc(C(C)(C)C)c(O)c(C(C)(C)C)c2)(COC(=O)CCc2cc(C(C)(C)C)c(O)c(C(C)(C)C)c2)COC(=O)CCc2cc(C(C)(C)C)c(O)c(C(C)(C)C)c2)cc(C(C)(C)C)c1O | 1.05% [at 29.1 µM] |
| CCOC(=O)CC(=O)c1cc(F)c(Cl)nc1Cl | -27.7% [at 81.1 µM] |
| CCN(CC)C(C)=O | -0.605% [at 81.1 µM] |
| COC(=O)C(C)=O | -20.9% [at 81.1 µM] |
| Oc1ccc(Sc2ccc(O)cc2)cc1 | 4.57% |
| Cc1cccc(OCCOc2cccc(C)c2)c1 | -0.172% [at 81.1 µM] |
| CC(C)NCC(O)COc1ccc(CC(N)=O)cc1 (stereo not given) | -20.5% |

Source: PubChem BioAssay (Tox21)
